Sampled rows, rich in hits. Any-hit rate of the full collection: about 3.1%.
Rtt109 Vps75 = inhibitors of C. albicans Rtt109/Vps75 HAT, primary screen, biochemical, ThioGlo CoA-SH fluorescence, plate reader; Histone acetyltransferase RTT109 (Candida albicans (strain SC5314 / ATCC MYA-2876)), …; purified Rtt109/Vps75, 4 h; inhibition, % at 34.9 µM; 330,000 compounds, 0.16% hits; AID 540336, 2011;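 active = inhibition of at least 50% in every replicate; inconclusive = best replicate reaches 50% inhibition but some replicates fall short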
Target sequence (Q5AAJ8 whole entry, looked up): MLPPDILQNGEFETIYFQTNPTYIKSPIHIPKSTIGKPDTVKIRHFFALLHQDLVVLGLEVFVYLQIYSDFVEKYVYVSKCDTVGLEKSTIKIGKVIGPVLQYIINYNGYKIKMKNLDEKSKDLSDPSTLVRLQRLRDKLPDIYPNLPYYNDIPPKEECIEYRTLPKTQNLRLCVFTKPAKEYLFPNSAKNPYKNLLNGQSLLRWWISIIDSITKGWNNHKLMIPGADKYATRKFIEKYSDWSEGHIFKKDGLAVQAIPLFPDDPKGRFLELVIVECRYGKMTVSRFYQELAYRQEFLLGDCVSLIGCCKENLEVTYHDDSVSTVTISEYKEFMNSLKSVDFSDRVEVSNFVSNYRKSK
Wnt bcat act = Wnt/beta-catenin pathway activators, primary screen, cell-based, plate reader, single point | Wnt/beta-catenin reporter cell assay, activator | activation, % at 9.35 µM | 300,000 compounds, 1.2% hits; in the data active = activation above about 30%, passing the limit was not always enough; inconclusive = no clear call, values can overlap the other calls;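 also: 0% = neutral control wells and 100% = positive control wells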
Statin myotox sup = suppressors of statin myotoxicity in C2C12 myotubes, primary screen, cell-based, single point, plate reader; C2C12 myotubes + simvastatin, ATP luminescence, 48 h; scaled: DMSO 0, geranylgeraniol control 100; rescue of ATP level, % at 7.49 µM; 330,000 compounds, 0.78% hits;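 active = mean ATP rescue above about 67%, or every replicate alone reaching that limit, limit read from the data, passing the limit was not always enough; inconclusive = no clear call, values can overlap the other calls; inactive = mean under the limit and some replicate under it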;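 also: myotubes were challenged with 10 µM simvastatin during compound exposure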
esBAF inh = Bmi1 luciferase reporter increase in mESCs, primary screen, esBAF inhibitor project, mouse ES cells, Bmi1 luciferase knock-in, single point | 24 h; 100% = twice the neutral-well signal | reporter increase, % at 12.5 µM | 350,000 compounds, 2% hits; in the data active = activation above about 40%; inconclusive = no clear call, values can overlap the other calls;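 also: 0% = median of the plate's neutral control wells and 100% = double that signal; a rise in the Bmi1 reporter signal indicates esBAF inhibition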
MITF TRPM1 HTS = activators of MITF-driven TRPM1 promoter reporter, primary screen, cell-based, SK-MEL-5, luciferase, single point | SK-MEL-5 TRPM1-promoter luciferase, 24 h; % of positive control, neutral wells = 0 | activation, % at 12.5 µM | 300,000 compounds, 0.75% hits;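 active = mean activation of at least 80% with every replicate also reaching 80%; inconclusive = mean reaches 80% but some replicate falls short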;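 also: 0% = neutral control wells and 100% = parthenolide positive control wells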
* hit, by the source's call; ? = inconclusive; / = not tested or not shown.

SMILES	Rtt109 Vps75	Wnt bcat act	Statin myotox sup	esBAF inh	MITF TRPM1 HTS
Cc1ccc(OC(=O)N(C)C[C@@H]2OCc3cn(nn3)CCCC(=O)N([C@H](C)CO)C[C@@H]2C)cc1	/	/	-0.6	3.5	/
Cc1ccc(C(=O)N/N=C\c2ccccc2[N+](=O)[O-])cn1	-1.3	27.0	2.8	53.3*	61.0
CO[C@H]1CN(C)C(=O)c2cc(NC(=O)c3cccc(Oc4ccccc4)c3)ccc2OC[C@@H](C)NC[C@@H]1C	/	/	-38.5	-3.1	/
COc1cccc(CNc2ccccc2O)c1OCc1ccccc1F	3.0	1.2	96.1*	-5.9	-7.7
CN(CC(=O)NCc1ccco1)CC(=O)Nc1ccc(F)c(F)c1F	-0.5	-3.3	109.0*	/	1.2
O=C(NNS(=O)(=O)c1ccccc1)c1cc2cc3ccccc3nc2s1	20.8	5.7	/	/	24.5
C[C@H](CO)N1C[C@H](C)[C@@H](CN(C)C(=O)c2ccccn2)Oc2ncc(-c3ccccc3F)cc2C1=O	/	/	-1.8	-6.5	/
CC(C)NC(=O)N1[C@H](CO)[C@@H](c2ccc(-c3ccc(F)cc3)cc2)[C@@H]1C#N	/	/	?	11.8	/
NS(=O)(=O)c1ccc(CNc2ccc3ccccc3n2)cc1	3.6	7.5	-8.1	51.5*	/
COc1cc(/C=N/N=C(N)N)ccc1OCc1ccccc1Cl	69.0*	-1.2	/	/	7.0
Cc1ccc(NC(=O)CN(C)S(=O)(=O)c2cccs2)c(Br)c1	4.3	1.2	0.4	31.7	10.7
Cc1ccccc1Nc1nc(N)nc(CN(C)c2ccccc2)n1	-5.1	/	14.0	46.8*	28.7
COCC(=O)NC[C@H]1N[C@H](CO)[C@H]1c1ccc(C2=CCCC2)cc1	/	/	12.6	-4.0	/
C[C@@H]1CN([C@H](C)CO)S(=O)(=O)c2ccc(C#CC3CCCC3)cc2O[C@@H]1CN(C)C(=O)Nc1cc(F)ccc1F	/	/	3.8	-3.2	/
N=C1N(/N=C/c2ccccc2)C(=Nc2ccccc2)C(=S)N1c1ccccc1	-1.7	/	0.5	59.7*	/
COc1cccc(C(=O)Nc2ccc3c(c2)C(=O)N(C)[C@@H]2CC[C@@H](CC(=O)NCC4CC4)O[C@H]2CO3)c1	/	/	1.3	3.7	/
COc1cc(CNc2ncnc3c2ncn3[C@H]2CN(Cc3cccc4ccccc34)C[C@@H](CO)O2)cc(OC)c1OC	/	-3.9	165.9*	17.6	/
CCC(CC)NC(=O)c1cc2c(C)nn(Cc3ccccc3Cl)c2s1	-13.2	1.4	10.8	-10.3	9.9
CC(=O)Nc1nc(-c2ccc3ccccc3c2)cs1	4.5	48.2*	1.6	30.6	94.4*
FC(F)(F)c1nnc2c(Sc3ccccc3)nc3ccccc3n12	-6.0	11.8	/	/	/
COc1ccc(C(=S)Nc2ccc(N(C)C)cc2)cc1	-11.6	68.4*	8.6	12.3	66.9
O=C(Nc1ccc(N2CCCC2)cc1)c1ccc(Br)o1	2.7	/	-22.0	-3.7	84.1*
O=C1c2ccccc2C(=O)N1OCCOCCOCCBr	33.8	/	7.6	-15.3	-1.5
CC1CCCN(C(=O)COC(=O)c2n[nH]c3ccccc23)C1 (stereo not given)	11.5	/	-4.8	69.9*	?
CCOC(=O)CNC(=O)c1sc(NC(=O)c2cccc(F)c2)nc1C	-7.8	/	-14.2	54.1*	20.5
SMILES	Rtt109 Vps75	Wnt bcat act	Statin myotox sup	esBAF inh	MITF TRPM1 HTS
COc1ncccc1-c1nnn(-c2ccc(Cl)nc2)n1	3.1	11.0	8.2	19.1	69.7
O=C(CCOc1ccccc1)N1CCN(c2ccc(O)cc2)CC1	0.9	49.6*	34.5	4.2	10.1
COc1ccc(OCc2cc(C(=O)N3CCC(OC)CC3)no2)c2ccccc12	-1.5	22.1	-1.8	69.7*	32.8
Cc1nc(NC(=O)c2csc3ccccc23)sc1C	3.2	42.2*	9.1	-3.0	30.5
Cc1noc(C)c1NC(=O)N(C)C[C@@H]1Oc2c(NC(=O)Nc3ccc4c(c3)OCO4)cccc2C(=O)N([C@@H](C)CO)C[C@@H]1C	/	/	-14.8	5.0	/
COc1ccc(S(=O)(=O)N(C)C[C@@H]2OCCCC[C@@H](C)Oc3ccc(NC(=O)Nc4ccc(C(F)(F)F)cc4)cc3C(=O)N([C@@H](C)CO)C[C@@H]2C)cc1	/	/	-73.0	9.1	/
C/C(CC(=O)Nc1ccc2c(c1)OCCO2)=N\NC(=O)c1ccccn1	0.6	5.0	6.9	51.9*	6.4

Compound activity: PubChem BioAssay, Broad Institute
